Measured values: the supplement of paper PMC8269313
Structures can show the parent of a compound that is named as a salt.

Tested on: 4T1
Experiment: % inhibition of 4T1 cell number vs DMSO control; higher = stronger growth inhibition
Conditions: 1 µM, 3 days
How it was run: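 In 96-well imaging plates whose edge wells went unused, 3000 4T1-H2B-GFP mouse breast cancer cells per well were seeded in 2% FBS medium onto plastic, denuded lung matrix, mCAF1 fibroblast-derived matrix, Matrigel (15 μg/mL) or 0.2% gelatin. Sixteen hours on, kinase inhibitors went in at 1 μM final for 3 days before formalin fixation, DAPI staining and imaging on an INCell Analyzer 2200. Counting of GFP-positive nuclei gave cell numbers, from which percent inhibition relative to control was derived.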

[1] = substrate: lung fibroblast-derived matrix
[2] = substrate: mCAF1 fibroblast-derived matrix

Row | Structure (SMILES) | % inhibition of 4T1 cell number (substrate: Matrigel) [%] | % inhibition of 4T1 cell number (substrate: gelatin) [%] | % inhibition of 4T1 cell number [1] [%] | % inhibition of 4T1 cell number [2] [%] | % inhibition of 4T1 cell number (substrate: plastic) [%]
1 | CS(=O)(=O)c1ccc(-c2nc(-c3ccc(F)cc3)c(-c3ccncc3)[nH]2)cc1 | 37.9 | 63 | -4.16 | 14.7 | 52.9
2 | Cc1nc(-c2ccccc2)c(-c2ccncc2)o1 | 36.5 | 13.3 | 14.6 | -10.1 | 5.64
3 | O=C1NCCc2[nH]c(-c3ccnc(-c4cnc5ccccc5c4)c3)cc21 [MK-2 Inhibitor III] | -42.1 | -5.86 | -4.6 | 4.98 | -48.3
4 | Cc1cc2ncc(-c3ccccc3)nc2cc1C | 1.93 | 65.9 | -4.16 | 30.3 | 45.2
5 | c1nc2c(NC3CCCCC3)nc(Nc3ccc(N4CCOCC4)cc3)nc2[nH]1 [Reversine] | 91 | 89.5 | 7.75 | 85.6 | 63.1
6 | CC(C)n1cnc2c(NCc3ccccc3)nc(NCCCO)nc21 [Bohemine] | 16.5 | 13 | 0.282 | -0.566 | -30.7
7 | COc1cc(OC)c(C=C2C(=O)Nc3ccccc32)c(OC)c1 | 85.7 | 85.1 | 86.7 | 84.2 | 70.1
8 | CC(C)[C@H](CO)Nc1nc(Nc2cc(N)cc(Cl)c2)c2ncn(C(C)C)c2n1 [Aminopurvalanol A] | 77.4 | 71.6 | -15.7 | 41.1 | 80.1
9 | NC(=O)Nc1cc(-c2ccccc2)sc1C(N)=O [IKK-2 Inhibitor XI] | 48 | 55 | 2.01 | 19.8 | 28.6
10 | CCCCc1c(-c2ccc(OC)cc2)[nH]c2nccnc12 [Aloisine, RP106] | 39.6 | 41.7 | -14.4 | -9.32 | 46.9
11 | CCN(CC)CCCCN1c2ccccc2Oc2ccc(Cl)cc21 [Akt Inhibitor X] | 72.7 | 46.6 | -2.93 | -26.9 | 40
12 | CN1C(=O)C(c2c[nH]c3ccccc23)=C(c2c[nH]c3ccccc23)C1=O [Bisindolylmaleimide V] | 82.1 | 67 | -9.51 | -40.4 | 50.7
13 | COc1cc2ncnc(Nc3cccc(Cl)c3)c2cc1OC | 19.4 | -16.6 | -4.35 | 6.77 | 36
14 | Fc1ccc(-c2nc3n(c2-c2ccncc2)CCS3)cc1 | 28.9 | 18.4 | -11.4 | 18.8 | 9.54
15 | N#Cc1c(NC(=O)c2cccc3ccccc23)sc2c1CCCC2 [JNK Inhibitor IX] | 92 | 92.5 | 2.5 | 90.8 | 86.4
16 | Cn1cc(C2=C(c3cn(CCCSC(=N)N)c4ccccc34)C(=O)NC2=O)c2ccccc21 | -9.32 | 35.1 | -2.42 | 48.6 | -25.7
17 | COc1cc2ncnc(Nc3ccc(O)c(Br)c3)c2cc1OC [JAK3 Inhibitor II] | -13.3 | -52.6 | -6.47 | 25.3 | -53.6
18 | COc1cc2ncnc(Nc3ccc(Oc4ccccc4)cc3)c2cc1OC [Src Kinase Inhibitor I] | -19.5 | -6.86 | -13.5 | 32.6 | -35.4
19 | O=S(=O)(c1cccc2c(I)cccc12)N1CCCNCC1 [ML-7, Hydrochloride] | 23 | 24.2 | -1.62 | 33.6 | -7.72
20 | Nc1nccc(-c2c(-c3ccc(F)cc3)ncn2C2CCNCC2)n1 | -17.8 | -10.4 | 11.7 | 29.5 | -59.1
21 | O=C(O)c1ccc2c3c1cccc3c(=O)n1c3ccccc3nc21 | 30.6 | 44.3 | -11.4 | 31.2 | 32.2
22 | CC(C)n1cnc2c(NCc3ccccc3O)nc(NCCCO)nc21 [Cdk Inhibitor, p35] | 20.1 | 13.4 | -6.35 | -51.8 | 14.9
23 | CC(=O)c1ccc(N2CCOCC2)cc1O [DNA-PK Inhibitor III] | 0.894 | -13.7 | -5.23 | -5.96 | -24.1
24 | CCOC(=O)c1c(C)[nH]c(/C=C2\C(=O)Nc3ccccc32)c1C [VEGF Receptor 2 Kinase Inhibitor I] | 21.5 | -34.8 | -12.5 | -29.2 | 16.8
25 | COc1cc(Nc2ncc3ccn(-c4cccc(CCC#N)c4)c3n2)cc(OC)c1OC [Keratinocyte Differentiation Inducer] | 91.6 | 89 | 93.7 | 97.6 | 94.4
26 | CC(C)(C)c1nc2c3cc[nH]c(=O)c3c3cc(F)ccc3c2[nH]1 [JAK Inhibitor I] | -23.5 | -101 | -5.54 | 20.7 | -71.6
27 | COc1cc2ncnc(Nc3ccc(Cl)cc3Cl)c2cc1OC [Ste11 MAPKKK Activation Inhibitor] | 42 | 66.8 | 0.704 | -27.6 | 36.1
28 | O=c1[nH][nH]c2nnc(-c3c(-c4ccccc4)nn4ccccc34)cc12 [ERK Inhibitor II, Negative control] | -40.3 | -11.4 | -10 | 3.24 | -83.1

Row | Structure (SMILES) | % inhibition of 4T1 cell number (substrate: Matrigel) [%] | % inhibition of 4T1 cell number (substrate: gelatin) [%] | % inhibition of 4T1 cell number [1] [%] | % inhibition of 4T1 cell number [2] [%] | % inhibition of 4T1 cell number (substrate: plastic) [%]
29 | O=C1c2ccccc2-c2n[nH]c3cccc1c23 [JNK Inhibitor II] | -51.1 | -11.8 | -2.64 | 27.7 | -62.6
30 | Cc1cc(C)c(/C=C2\C(=O)Nc3ccccc32)[nH]1 [VEGF Receptor 2 Kinase Inhibitor III] | 14.1 | 30.2 | -11.5 | -25 | 2.08
31 | O=Nc1c(-c2c(O)[nH]c3cc(Br)ccc23)[nH]c2ccccc12 [GSK-3 Inhibitor IX] | -37.5 | -7.89 | -2.79 | 55.1 | 42.2
32 | CCCCCCCCCCCCCCCCn1cc[n+](Cc2ccccc2)c1C [eEF-2 Kinase Inhibitor, NH125] | 81.5 | 78.5 | 52.8 | 83.2 | 93.2
33 | O=C(c1ccc(Nc2nccc(-c3cc4ccccc4s3)n2)cc1)N1CCC(N2CCCC2)CC1 [IKK Inhibitor VII] | 81.6 | 55.4 | -10 | 52.9 | -20.6
34 | Cc1ncc2ccccc2c1C#N [4-Cyano-3-methylisoquinoline] | 48.6 | 52.6 | -13.2 | -46.1 | 56.8
35 | O=c1c2ccccc2[nH]c(=S)n1CCN1CCC(=C(c2ccc(F)cc2)c2ccc(F)cc2)CC1 [Diacylglycerol Kinase Inhibitor II] | 8.29 | -29.1 | -1.99 | -11 | -33.4
36 | COc1ccc(-c2cnc3c(-c4ccsc4)cnn3c2)cc1 [VEGF Receptor 2 Kinase Inhibitor IV] | 8.54 | 30.6 | -18.1 | 5.85 | -14.5
37 | Cn1c(O)c(-c2[nH]c3ccccc3c2N=O)c2ccc(Br)cc21 [GSK-3 Inhibitor IX, Control, MeBIO] | 3.95 | 2.35 | 16 | -1.76 | -22.7
38 | Cc1cncc2cccc(S(=O)(=O)N3CCCN(C(=O)CN)C[C@@H]3C)c12 [Rho Kinase Inhibitor IV] | -39.7 | -28.9 | 92.9 | 15.7 | -103
39 | c1ccc(-c2cnc(Nc3ccc(OCCN4CCCC4)cc3)s2)cc1 [Flt-3 Inhibitor III] | 95.2 | 88.5 | 5.06 | 65.3 | 72.6
40 | Cc1ccc(NC2=CC(=O)c3sc(C)nc3C2=O)cc1 [Cdk4 Inhibitor III] | -14.1 | 30.5 | 99.5 | 12.4 | -21.1
41 | CSc1nc(-c2ccnc(NC(C)c3ccccc3)c2)c(-c2ccc(F)cc2)[nH]1 (stereo not given) [p38 MAP Kinase Inhibitor III] | -9.55 | -7.6 | 10.6 | 23.1 | -65
42 | O=C(Nc1cccc(Nc2nccc(Nc3cccc(C(F)(F)F)c3)n2)c1)C1CC1 [Aurora Kinase Inhibitor III] | 54.8 | 74.5 | 97.8 | 15 | 63.6
43 | CCC(=O)Nc1ccc2ncnc(Nc3cccc(Br)c3)c2c1 | -8.72 | -108 | -2.26 | -19.4 | -59.2
44 | O=C1C(=Cc2ccc(O)cc2)C2=Nc3ccccc3C2=C1C1=C2C(=Nc3ccccc32)C(=Cc2ccc(O)cc2)C1=O [Scytonemin, Lyngbya sp.] | 46.6 | 52.5 | 65.9 | 26.2 | 39.5
45 | O=C(c1cc2cc(O)ccc2[nH]1)c1cc2cc(O)ccc2[nH]1 [Flt-3 Inhibitor II] | 13.9 | 26.6 | 23.8 | 22.7 | -36.1
46 | N#C/C(=C(/N)Sc1ccccc1N)c1cccc(C(O)c2ccncc2)c1 (stereo not given) [MEK Inhibitor I] | -42.3 | 30.7 | 50.2 | 40.9 | -71.7
47 | CCOc1nc(NC(=O)Cc2cc(OC)ccc2OC)cc(N)c1C#N [JNK Inhibitor VIII] | -7.17 | 11.6 | -17.8 | 31.4 | -42.5
48 | CC[C@H](CO)Nc1nc(NCc2ccc(-c3ccccn3)cc2)c2ncn(C(C)C)c2n1 [CR8, (R)-Isomer] | 99.5 | 98.7 | -11.2 | 96 | 96.7
49 | O=C1Nc2ccc(Br)cc2/C1=C/c1cc2c([nH]1)CCCC2 [VEGF Receptor 2 Kinase Inhibitor II] | 16.3 | -22.2 | -11.9 | -141 | 8.31
50 | COc1ccc(OC)c2c(=S)c3ccccc3[nH]c12 | -8.48 | -7.36 | -13.6 | 4.29 | -67
51 | O=c1cc(N2CCNCC2)oc2c(-c3ccccc3)cccc12 | -14.2 | -6.29 | -1.5 | 6.84 | -42.8
52 | O=c1cc(N2CCOCC2)oc2c1ccc1ccccc12 [DNA-PK Inhibitor II] | 9.66 | -23.4 | 34.1 | -9.82 | -13
53 | N#C/C(=C\c1ccc(O)c(O)c1)C(=O)NCc1ccccc1 | -13.1 | 42.5 | -21.1 | 15.2 | -38
54 | CNc1cc2c(Nc3cccc(Br)c3)ncnc2cn1 | -6.51 | -93.8 | 25.4 | 6.09 | -25.5
55 | O=C(Nc1ccc(Cl)cc1)c1ccccc1NCc1ccncc1 [VEGF Receptor Tyrosine Kinase Inhibitor II] | 28.8 | -12.3 | 79.7 | 0.43 | 17.2
